From PubChem BioAssay (EPA / NIEHS) come the findings set out here.

Records with an inconclusive call do not appear. Calls of active or inactive are those of the source. The calls were made as follows: active = hit-call score of the fitted dose curve at least 0.9, where 1 is the maximum; inconclusive = response in the unintended direction; inactive = score below 0.9.

The first test can be described thus: ATG_XTT_Cytotoxicity: Cytotoxicity Assessment in the Attagene TRANS-FACTORIAL HepG2 Assay (AID 2283584). Put shortly: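 Viability endpoint from XTT after 24 h chemical exposure of reporter-transfected human HepG2 liver cells; signal loss fitted relative to DMSO negative control.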
Consider `O=C1NC(=O)c2ccccc21`, for which the outcome was inactive.

Turning to `O=S(=O)(O)NC1CCCCC1`, the call was inactive.

Regarding `O=C1O[C@@H]2[C@@H](O)[C@H](O)O[C@@H]2[C@H]1O`, the outcome was inactive.

`Cc1cccc(C)c1[N+](=O)[O-]`: the call was inactive.

On to `C=C(C)[C@@H]1CCC2=CC(=O)C[C@@H](C)[C@]2(C)C1`, for which the result was inactive.

For `CSc1nnc(C(C)(C)C)c(=O)[nH]1`, the call was inactive.

Consider `CC(C)(C)c1n[nH]c(=S)n(N)c1=O`, for which the compound was called inactive.

Turning to `Nc1cc(Cl)c(O)c(Cl)c1`, the result was inactive.

As for `O=c1oc(=O)c2cc3c(=O)oc(=O)c3cc12`, the result was inactive.

As for `CC(=O)OCCC(C)CC(C)(C)C` (stereo unspecified), the compound was classed as inactive.

`Cc1ccc(C=O)cc1`: the compound was called inactive.

Regarding `NCCCN1CCOCC1`, the compound was called inactive.

On to `O=C(O)CCCCC1CCSS1` (stereo unspecified), for which the call was inactive.

In the case of `CC(C)(N)CO`, the call was inactive.

On to `CCC(C)(O)CCC=C(C)C` (stereo unspecified), for which the result was inactive.

`Cc1ccc(C(C)C)cc1O`: the outcome was inactive.

For the compound `OC[C@H]1O[C@H](O[C@]2(CCl)O[C@H](CCl)[C@@H](O)[C@@H]2O)[C@H](O)[C@@H](O)[C@H]1Cl`, the outcome was inactive.

As to `O=C(O)c1cn(-c2ccc(F)cc2)c2cc(N3CCNCC3)c(F)cc2c1=O`, the result was inactive.

On to `CC1CCC(C(C)(C)O)CC1` (stereo unspecified), for which the outcome was inactive.

As for `O=C(O)CCCCCCCCCCC(=O)O`, the compound was called inactive.

On to `COc1cc(C)cc(O)c1`, for which the call was inactive.

Consider `OCCOc1cccc(OCCO)c1`, for which the outcome was inactive.

As to `CCCCCCC#CC(=O)OC`, the result was inactive.

Consider `COc1cc2ncnc(Nc3cccc(Cl)c3)c2cc1OC`, for which the result was inactive.

On to `NCCOCCO`, for which the result was inactive.

Regarding `CCCCCCCCCCCCCCCCCC(=O)OCC(CC)CCCC` (stereo unspecified), the call was inactive.

On to `CCCCCCCCCCN`, for which the compound was classed as inactive.

On to `COC(=O)c1ccc(C)cc1`, for which the result was inactive.

In the case of `C=CC(=O)NCOCC(C)C`, the compound was classed as inactive.

On to `CC(CC(C)(C)C)CC(C)(C)CC(C)(C)C` (stereo unspecified), for which the outcome was inactive.

Take `Cc1cccc(Nc2ccccc2C(=O)O)c1C`: the result was inactive.

Take `Nc1cc(N)cc(C(=O)O)c1`: the compound was classed as inactive.

For the compound `CC(C)(C#N)c1cc(Cn2cncn2)cc(C(C)(C)C#N)c1`, the compound was called inactive.

`ClCCCl`: the call was inactive.

`COc1ccc(OC)c(OC)c1`: the compound was classed as inactive.

Turning to `CCO[Si](CCCS)(OCC)OCC`, the compound was classed as inactive.

A short description of another test: TOX21_p53_BLA_p2_viability: Viability Assessment in the Tox21 HCT-116 p53 Agonism Beta-lactamase Assay, Phase 2 (AID 2283591).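 Also: compound exposure lasted 16 h at 37 °C; actives lower the ATP signal meaning cytotoxicity.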 Put shortly: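 Cytotoxicity readout: CellTiter-Glo ATP luminescence, 30 min at room temperature, after the beta-lactamase read. Cells were HCT116 exposed 16 h at 37C to compounds pin-transferred at 217-fold dilution from DMSO stocks.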
With `Nc1cc(Cl)c(O)c(Cl)c1`, the compound was called inactive.

With `O=C(O)CCCCC1CCSS1` (stereo unspecified), the call was inactive.

Take `CCCCCCCCCCCCCCCCCC(=O)OCC(CC)CCCC` (stereo unspecified): the call was inactive.

For `CCCCCCCCCCN`, the call was inactive.

In the case of `CC(C)(C#N)c1cc(Cn2cncn2)cc(C(C)(C)C#N)c1`, the result was inactive.
